Data from article PMC11006913.
Residue numbers refer to the chain shown, from its start.

Key:
Assay in all cases: PBM; 200 nM protein, PBS
Settings in all cases: dsDNA, one strand shown
NKX2-5 [1] = molecular target: NKX2-5 (Homo sapiens, UniProt P52952 125-210, R139K)
NKX2-4 [2] = molecular target: T1, NKX2-4 (Homo sapiens, UniProt Q9H2Z4 175-261, T231S)
T1 sequence: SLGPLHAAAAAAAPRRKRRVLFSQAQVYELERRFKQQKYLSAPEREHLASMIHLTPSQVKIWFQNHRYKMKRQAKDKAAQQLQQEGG

NKX2-6 [3] = molecular target: T2, NKX2-6 (Homo sapiens, UniProt A6NCS4 118-204, R150C)
T2 sequence: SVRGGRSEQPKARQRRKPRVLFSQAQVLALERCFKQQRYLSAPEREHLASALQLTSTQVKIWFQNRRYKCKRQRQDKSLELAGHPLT

NKX2-6 [4] = molecular target: T3, NKX2-6 (Homo sapiens, UniProt A6NCS4 118-204)
T3 sequence: T2 sequence with C33R

NKX2-4 [5] = molecular target: T4, NKX2-4 (Homo sapiens, UniProt Q9H2Z4 175-261, R246Q)
T4 sequence: T1 sequence with S57T, R72Q

NKX2-6 [6] = molecular target: T5, NKX2-6 (Homo sapiens, UniProt A6NCS4 118-204, F151L)
T5 sequence: T2 sequence with C33R, F34L

NKX3-2 [7] = molecular target: NKX3-2 (Homo sapiens, UniProt P78367 192-278, P234S)
NKX2-5 [8] = molecular target: NKX2-5 (Homo sapiens, UniProt P52952 125-210)
NKX3-2 [9] = molecular target: NKX3-2 (Homo sapiens, UniProt P78367 192-278)
PRRX1 [10] = molecular target: PRRX1 (Homo sapiens, UniProt P54821 80-166, F113S)
PRRX1 [11] = molecular target: PRRX1 (Homo sapiens, UniProt P54821 80-166)
HOXA7 [12] = molecular target: HOXA7 (Homo sapiens, UniProt P31268 116-202)
HOXA7 [13] = molecular target: HOXA7 (Homo sapiens, UniProt P31268 116-202, W177C)
PAX4 [14] = molecular target: T6, PAX4 (Homo sapiens, UniProt O43316 9-242, R200K)
T6 sequence: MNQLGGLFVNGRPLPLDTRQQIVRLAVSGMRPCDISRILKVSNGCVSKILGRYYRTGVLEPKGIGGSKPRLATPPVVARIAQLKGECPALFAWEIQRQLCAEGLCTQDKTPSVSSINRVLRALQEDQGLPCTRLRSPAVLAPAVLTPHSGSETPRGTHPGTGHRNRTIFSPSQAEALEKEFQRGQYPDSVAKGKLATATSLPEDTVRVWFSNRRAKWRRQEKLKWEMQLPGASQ

PAX4 [15] = molecular target: T7, PAX4 (Homo sapiens, UniProt O43316 9-242)
T7 sequence: T6 sequence with K192R

HOXD13 [16] = molecular target: HOXD13 (Homo sapiens, UniProt P35453 263-343, T313R)
PAX4 [17] = molecular target: T8, PAX4 (Homo sapiens, UniProt O43316 9-242, R200Q)
T8 sequence: T6 sequence with K192Q

HOXD13 [18] = molecular target: HOXD13 (Homo sapiens, UniProt P35453 263-343)
PAX4 [19] = molecular target: T9, PAX4 (Homo sapiens, UniProt O43316 9-242, F177V)
T9 sequence: T6 sequence with F169V, K192R

PAX4 [20] = molecular target: T10, PAX4 (Homo sapiens, UniProt O43316 9-242, F177Y)
T10 sequence: T6 sequence with F169Y, K192R

HOXD13 [21] = molecular target: HOXD13 (Homo sapiens, UniProt P35453 263-343, T313A)
PAX4 [22] = molecular target: T11, PAX4 (Homo sapiens, UniProt O43316 9-242, R227W)
T11 sequence: T6 sequence with K192R, R219W

HOXC9 [23] = molecular target: HOXC9 (Homo sapiens, UniProt P31274 178-260, K195R)
HOXC9 [24] = molecular target: HOXC9 (Homo sapiens, UniProt P31274 178-260)
ALX3 [25] = molecular target: ALX3 (Homo sapiens, UniProt O95076 139-225, N203Q)
HOXC9 [26] = molecular target: HOXC9 (Homo sapiens, UniProt P31274 178-260, R193K)
ALX3 [27] = molecular target: ALX3 (Homo sapiens, UniProt O95076 139-225)
PROP1 [28] = molecular target: PROP1 (Homo sapiens, UniProt O75360 56-141)
PROP1 [29] = molecular target: PROP1 (Homo sapiens, UniProt O75360 56-141, R99H)
ALX3 [30] = molecular target: ALX3 (Homo sapiens, UniProt O95076 139-225, L168Q)
HOXC9 [31] = molecular target: HOXC9 (Homo sapiens, UniProt P31274 178-260, R222W)
ALX3 [32] = molecular target: ALX3 (Homo sapiens, UniProt O95076 139-225, L168V)
PROP1 [33] = molecular target: PROP1 (Homo sapiens, UniProt O75360 56-141, F88S)
ALX3 [34] = molecular target: ALX3 (Homo sapiens, UniProt O95076 139-225, N203S)
Sequence of ALX3 (Homo sapiens, UniProt O95076 139-225, N203S) (O95076 139-225 N203S): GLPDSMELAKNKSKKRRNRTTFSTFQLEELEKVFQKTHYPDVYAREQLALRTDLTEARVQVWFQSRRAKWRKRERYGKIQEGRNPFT

Sequence of NKX2-5 (Homo sapiens, UniProt P52952 125-210) (P52952 125-210): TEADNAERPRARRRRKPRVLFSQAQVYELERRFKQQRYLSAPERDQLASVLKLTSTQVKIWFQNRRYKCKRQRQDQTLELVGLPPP
Sequence of NKX2-5 (Homo sapiens, UniProt P52952 125-210, R139K) (P52952 125-210 R139K): as the sequence (P52952 125-210) above, with R15K counted along it
Sequence of PRRX1 (Homo sapiens, UniProt P54821 80-166, F113S) (P54821 80-166 F113S): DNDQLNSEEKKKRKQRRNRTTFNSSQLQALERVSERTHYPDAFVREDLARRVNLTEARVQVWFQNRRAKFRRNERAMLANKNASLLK
Sequence of HOXA7 (Homo sapiens, UniProt P31268 116-202) (P31268 116-202): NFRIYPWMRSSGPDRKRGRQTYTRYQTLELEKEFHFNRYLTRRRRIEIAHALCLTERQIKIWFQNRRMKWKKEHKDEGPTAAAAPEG
Sequence of HOXA7 (Homo sapiens, UniProt P31268 116-202, W177C) (P31268 116-202 W177C): as the sequence (P31268 116-202) above, with W62C counted along it
Sequence of PRRX1 (Homo sapiens, UniProt P54821 80-166) (P54821 80-166): as the sequence (P54821 80-166 F113S) above, with S34F counted along it
Sequence of PROP1 (Homo sapiens, UniProt O75360 56-141) (O75360 56-141): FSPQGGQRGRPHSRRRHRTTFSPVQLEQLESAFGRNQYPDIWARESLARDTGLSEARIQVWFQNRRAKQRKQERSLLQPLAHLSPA
Sequence of ALX3 (Homo sapiens, UniProt O95076 139-225, N203Q) (O95076 139-225 N203Q): as the sequence (O95076 139-225 N203S) above, with S65Q counted along it
Sequence of ALX3 (Homo sapiens, UniProt O95076 139-225, L168Q) (O95076 139-225 L168Q): as the sequence (O95076 139-225 N203S) above, with L30Q, S65N counted along it
Sequence of PROP1 (Homo sapiens, UniProt O75360 56-141, R99H) (O75360 56-141 R99H): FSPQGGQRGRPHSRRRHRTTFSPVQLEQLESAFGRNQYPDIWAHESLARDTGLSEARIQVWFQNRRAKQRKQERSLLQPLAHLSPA
Sequence of HOXD13 (Homo sapiens, UniProt P35453 263-343) (P35453 263-343): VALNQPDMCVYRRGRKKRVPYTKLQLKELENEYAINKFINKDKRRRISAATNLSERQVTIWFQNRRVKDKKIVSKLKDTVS
Sequence of PROP1 (Homo sapiens, UniProt O75360 56-141, F88S) (O75360 56-141 F88S): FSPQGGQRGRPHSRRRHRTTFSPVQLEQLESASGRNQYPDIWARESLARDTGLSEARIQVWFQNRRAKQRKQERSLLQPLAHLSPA
Sequence of NKX3-2 (Homo sapiens, UniProt P78367 192-278) (P78367 192-278): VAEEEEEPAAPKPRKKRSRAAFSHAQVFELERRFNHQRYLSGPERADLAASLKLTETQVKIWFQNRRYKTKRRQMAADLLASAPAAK
Sequence of HOXD13 (Homo sapiens, UniProt P35453 263-343, T313A) (P35453 263-343 T313A): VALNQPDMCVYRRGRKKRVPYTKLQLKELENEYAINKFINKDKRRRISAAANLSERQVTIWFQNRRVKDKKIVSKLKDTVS
Sequence of HOXD13 (Homo sapiens, UniProt P35453 263-343, T313R) (P35453 263-343 T313R): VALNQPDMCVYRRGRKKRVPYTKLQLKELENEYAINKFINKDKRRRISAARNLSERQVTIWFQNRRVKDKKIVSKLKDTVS
Sequence of ALX3 (Homo sapiens, UniProt O95076 139-225, L168V) (O95076 139-225 L168V): as the sequence (O95076 139-225 N203S) above, with L30V, S65N counted along it
Sequence of ALX3 (Homo sapiens, UniProt O95076 139-225) (O95076 139-225): as the sequence (O95076 139-225 N203S) above, with S65N counted along it
Sequence of HOXC9 (Homo sapiens, UniProt P31274 178-260, R193K) (P31274 178-260 R193K): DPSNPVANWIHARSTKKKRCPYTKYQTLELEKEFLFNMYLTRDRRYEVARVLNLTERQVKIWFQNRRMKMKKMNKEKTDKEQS
Sequence of HOXC9 (Homo sapiens, UniProt P31274 178-260, R222W) (P31274 178-260 R222W): as the sequence (P31274 178-260 R193K) above, with K16R, R45W counted along it
Sequence of NKX3-2 (Homo sapiens, UniProt P78367 192-278, P234S) (P78367 192-278 P234S): as the sequence (P78367 192-278) above, with P43S counted along it
Sequence of HOXC9 (Homo sapiens, UniProt P31274 178-260, K195R) (P31274 178-260 K195R): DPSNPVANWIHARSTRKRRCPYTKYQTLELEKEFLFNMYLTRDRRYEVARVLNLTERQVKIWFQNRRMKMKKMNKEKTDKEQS
Sequence of HOXC9 (Homo sapiens, UniProt P31274 178-260) (P31274 178-260): as the sequence (P31274 178-260 R193K) above, with K16R counted along it

GACACTTA
binding signal (NKX2-5 [1]): 12.7 upbm affinity estimate (log intensity, higher = more binding, comparable within an allelic series)
binding signal (NKX2-4 [2]): 12.8 upbm affinity estimate (log intensity, higher = more binding, comparable within an allelic series)
binding signal (NKX2-6 [3]): 11.8 upbm affinity estimate (log intensity, higher = more binding, comparable within an allelic series)
binding signal (NKX2-6 [4]): 13.6 upbm affinity estimate (log intensity, higher = more binding, comparable within an allelic series)
binding signal (NKX2-4 [5]): 12.9 upbm affinity estimate (log intensity, higher = more binding, comparable within an allelic series)
binding signal (NKX2-6 [6]): 11.1 upbm affinity estimate (log intensity, higher = more binding, comparable within an allelic series)
binding signal (NKX3-2 [7]): 12.8 upbm affinity estimate (log intensity, higher = more binding, comparable within an allelic series)
binding signal (NKX2-5 [8]): 12.6 upbm affinity estimate (log intensity, higher = more binding, comparable within an allelic series)
binding signal (NKX3-2 [9]): 12.9 upbm affinity estimate (log intensity, higher = more binding, comparable within an allelic series)

CGCCTACC
binding signal (NKX2-5 [1]): 8.86 upbm affinity estimate (log intensity, higher = more binding, comparable within an allelic series)
binding signal (PRRX1 [10]): 9.18 upbm affinity estimate (log intensity, higher = more binding, comparable within an allelic series)
binding signal (PRRX1 [11]): 8.83 upbm affinity estimate (log intensity, higher = more binding, comparable within an allelic series)
binding signal (NKX2-5 [8]): 8.84 upbm affinity estimate (log intensity, higher = more binding, comparable within an allelic series)

CCGGACCG
binding signal (NKX2-5 [1]): 8.49 upbm affinity estimate (log intensity, higher = more binding, comparable within an allelic series)
binding signal (HOXA7 [12]): 8.43 upbm affinity estimate (log intensity, higher = more binding, comparable within an allelic series)
binding signal (HOXA7 [13]): 8.36 upbm affinity estimate (log intensity, higher = more binding, comparable within an allelic series)
binding signal (NKX2-5 [8]): 8.49 upbm affinity estimate (log intensity, higher = more binding, comparable within an allelic series)

CGGTGGGC
binding signal (NKX2-5 [1]): 9.02 upbm affinity estimate (log intensity, higher = more binding, comparable within an allelic series)
binding signal (PAX4 [14]): 9.41 upbm affinity estimate (log intensity, higher = more binding, comparable within an allelic series)
binding signal (PAX4 [15]): 9.5 upbm affinity estimate (log intensity, higher = more binding, comparable within an allelic series)
binding signal (NKX2-6 [3]): 9.22 upbm affinity estimate (log intensity, higher = more binding, comparable within an allelic series)
binding signal (HOXD13 [16]): 9.46 upbm affinity estimate (log intensity, higher = more binding, comparable within an allelic series)
binding signal (PAX4 [17]): 9.39 upbm affinity estimate (log intensity, higher = more binding, comparable within an allelic series)
binding signal (HOXD13 [18]): 9.53 upbm affinity estimate (log intensity, higher = more binding, comparable within an allelic series)
binding signal (PAX4 [19]): 9.14 upbm affinity estimate (log intensity, higher = more binding, comparable within an allelic series)
binding signal (PAX4 [20]): 9.14 upbm affinity estimate (log intensity, higher = more binding, comparable within an allelic series)
binding signal (HOXD13 [21]): 9.44 upbm affinity estimate (log intensity, higher = more binding, comparable within an allelic series)
binding signal (PAX4 [22]): 9.26 upbm affinity estimate (log intensity, higher = more binding, comparable within an allelic series)
binding signal (NKX2-5 [8]): 9.07 upbm affinity estimate (log intensity, higher = more binding, comparable within an allelic series)

AGCCGACA
binding signal (NKX2-5 [1]): 8.87 upbm affinity estimate (log intensity, higher = more binding, comparable within an allelic series)
binding signal (PRRX1 [10]): 9.45 upbm affinity estimate (log intensity, higher = more binding, comparable within an allelic series)
binding signal (PRRX1 [11]): 9.49 upbm affinity estimate (log intensity, higher = more binding, comparable within an allelic series)
binding signal (NKX2-5 [8]): 9.05 upbm affinity estimate (log intensity, higher = more binding, comparable within an allelic series)

AGGCCAGC
binding signal (NKX2-5 [1]): 8.71 upbm affinity estimate (log intensity, higher = more binding, comparable within an allelic series)
binding signal (HOXA7 [12]): 8.41 upbm affinity estimate (log intensity, higher = more binding, comparable within an allelic series)
binding signal (HOXA7 [13]): 8.42 upbm affinity estimate (log intensity, higher = more binding, comparable within an allelic series)
binding signal (NKX2-5 [8]): 8.67 upbm affinity estimate (log intensity, higher = more binding, comparable within an allelic series)

ACGGGGGC
binding signal (NKX2-5 [1]): 9.14 upbm affinity estimate (log intensity, higher = more binding, comparable within an allelic series)
binding signal (HOXC9 [23]): 9.65 upbm affinity estimate (log intensity, higher = more binding, comparable within an allelic series)
binding signal (HOXC9 [24]): 9.77 upbm affinity estimate (log intensity, higher = more binding, comparable within an allelic series)
binding signal (ALX3 [25]): 7.66 upbm affinity estimate (log intensity, higher = more binding, comparable within an allelic series)
binding signal (HOXC9 [26]): 9.64 upbm affinity estimate (log intensity, higher = more binding, comparable within an allelic series)
binding signal (ALX3 [27]): 7.79 upbm affinity estimate (log intensity, higher = more binding, comparable within an allelic series)
binding signal (PROP1 [28]): 6.75 upbm affinity estimate (log intensity, higher = more binding, comparable within an allelic series)
binding signal (PROP1 [29]): 6.67 upbm affinity estimate (log intensity, higher = more binding, comparable within an allelic series)
binding signal (ALX3 [30]): 7.65 upbm affinity estimate (log intensity, higher = more binding, comparable within an allelic series)
binding signal (HOXC9 [31]): 9.54 upbm affinity estimate (log intensity, higher = more binding, comparable within an allelic series)
binding signal (ALX3 [32]): 7.65 upbm affinity estimate (log intensity, higher = more binding, comparable within an allelic series)
binding signal (PROP1 [33]): 6.19 upbm affinity estimate (log intensity, higher = more binding, comparable within an allelic series)
binding signal (ALX3 [34]): 7.62 upbm affinity estimate (log intensity, higher = more binding, comparable within an allelic series)
binding signal (NKX2-5 [8]): 9.01 upbm affinity estimate (log intensity, higher = more binding, comparable within an allelic series)
